Bioassay records (PubChem BioAssay)
Compounds with a hit are over-represented: about 12% of the library has one in this group of screens.
USP30 block: inhibitors of human USP30 deubiquitinase; Q70CQ3; purified USP30, Ub-rhodamine cleavage fluorescence; inhibition, % at 25 µM; actives 5.3% (n = 47,000)
Target sequence (Q70CQ3 whole entry, looked up): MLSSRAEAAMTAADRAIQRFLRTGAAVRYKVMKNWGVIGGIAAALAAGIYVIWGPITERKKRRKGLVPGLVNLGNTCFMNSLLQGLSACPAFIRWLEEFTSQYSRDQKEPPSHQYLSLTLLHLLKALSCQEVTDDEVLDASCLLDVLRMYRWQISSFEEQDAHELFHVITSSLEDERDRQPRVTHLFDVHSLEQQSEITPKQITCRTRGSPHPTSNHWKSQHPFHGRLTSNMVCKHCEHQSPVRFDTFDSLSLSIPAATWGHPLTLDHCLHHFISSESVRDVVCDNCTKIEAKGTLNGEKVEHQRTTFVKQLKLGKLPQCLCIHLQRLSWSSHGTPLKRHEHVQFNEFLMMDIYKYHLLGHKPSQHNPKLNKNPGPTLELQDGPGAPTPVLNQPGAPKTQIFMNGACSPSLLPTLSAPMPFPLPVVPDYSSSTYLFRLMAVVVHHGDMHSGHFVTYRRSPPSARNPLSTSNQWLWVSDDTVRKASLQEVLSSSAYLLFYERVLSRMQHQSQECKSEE
OTUD3 block: inhibitors of human OTUD3 deubiquitinase; purified OTUD3, Ub-rhodamine fluorescence, 2 h; AID 1645858; actives 0.7% (n = 47,000); Q5T2D3; inhibition, % at 25 µM
USP17 block: blocks human USP17 ubiquitin-rhodamine cleavage | A8MUK1 | purified USP17, Ub-rhodamine cleavage fluorescence, 3 h | inhibition, % at 50 µM | actives 6.5% (n = 47,000) | AID 1645855
USP28 block: human USP28 deubiquitinase inhibition. Q96RU2. purified USP28, Ub-rhodamine cleavage fluorescence, 30 min. inhibition, % at 25 µM. actives 3% (n = 47,000). AID 1645857
An asterisk follows results filed as active; i = inactive; nt = no result shown. Rule as the data show it: active = inhibition above about 30%; inactive = the rest.

SMILES	USP30 block	OTUD3 block	USP17 block	USP28 block
COc1ccccc1N1CCN(C(=O)CCC(=O)Nc2ccc3nc(N4CCOCC4)cc(C)c3c2)CC1	-2.9	-3.3	-0.7	-1.8
CCC(C(=O)Nc1ncc2c(n1)CC(c1ccc(OC)cc1)CC2=O)c1ccccc1 (stereo unspecified)	13.4	5.4	6.8	5.4
O=C(NC1CCCC1)c1ccc(Cn2c(=O)c3ccccc3n(Cc3ccc(F)cc3)c2=O)cc1	3.2	10.4	8.2	8.0
Cc1ccc(Nc2nc(Nc3ccc(F)cc3)nc3nccnc23)cc1C	i	-178.4	-123.2	-228.4
Cc1nc2sccn2c1-c1nc(-c2cc(Cl)ccc2Cl)cs1	45.7*	11.1	49.5*	18.9
Cc1ccc(/C=C/C(=O)Cc2ccccc2)cc1	30.4*	22.2	40.5*	18.3
c1cnc(-c2n[nH]c(C3CCN(C4CCNC4)CC3)n2)cn1 (stereo unspecified)	-6.2	3.0	53.7*	50.9*
O=C(CSc1cn(CC(=O)N2CCCCC2)c2ccccc12)Nc1ccc(Cl)cc1	27.0	15.1	37.5*	6.5
C/C1=C\CC[C@H](C)[C@@H](O)[C@@H](C)[C@@H](O)CC/C=C/[C@H](C)[C@@H](O)/C=C/[C@H](C)[C@@H](O)/C(C)=C/[C@H](O)[C@H](O)C[C@@H](O)C[C@H](O)C[C@H](O)[C@H](C)[C@@H](O)[C@@H](C)[C@H](O)C[C@@H](O)C[C@H](O)/C=C/CC(O)C(C)C(CCC(=O)O)OC1=O (stereo partly specified)	22.0	2.1	-1.0	-0.1
COc1ccc(NC(=O)C2Oc3ccc(C)cc3NC2=O)cc1Cl (stereo unspecified)	15.9	-5.7	75.1*	25.9
COc1ccccc1-c1nc2c3c(C)c(C)n(Cc4cccnc4)c3ncn2n1	-23.6	-11.8	-6.0	51.4*
Cc1cc(C)n2ncc(C(=O)NCCCN3CCCC3=O)c2n1	7.5	0.1	-0.3	-7.7
Cc1nn(CC(=O)Nc2ccccn2)c2nc(C3CC3)cc(C(F)(F)F)c12	1.5	-5.0	-7.9	4.0
Cc1ccc(N(CC(=O)N2CCN(Cc3ccccc3)CC2)S(=O)(=O)c2cccs2)cc1	12.9	0.6	0.0	4.0
COc1cccc(C(=O)Nc2cccn3nc(C)nc23)c1	23.2	5.8	7.1	3.1
COc1ccccc1CNCc1c(C(=O)O)n(Cc2ccc(F)cc2Cl)c2cc(C)ccc12	18.3	9.3	20.2	7.6
CCc1ccccc1NC(=O)CN1C(=O)C2CCCN2C(=O)c2ccc(F)cc21 (stereo unspecified)	4.0	10.9	9.0	7.7
O=C(c1cc(C2CC2)[nH]n1)N1CCC(Cc2ccccc2)CC1	32.5*	7.4	3.5	21.2
O=c1c2ccc(Cl)cc2ncn1Cc1csc(-c2ccccc2)n1	0.0	11.0	26.9	19.6
O=C(Nc1ccc(NS(=O)(=O)c2cccc(C(=O)N3CCCc4ccccc43)c2)cc1)c1ccccc1	4.6	4.1	32.0*	14.2
Cc1nc(-c2ccccc2)sc1C(=O)/C=C/c1ccccc1[N+](=O)[O-]	37.5*	21.4	8.0	29.1
CN(Cc1ccccn1)C(=O)c1cc(-c2cnc(N3CCCC3)nc2)cn1C	-143.1	-23.6	-55.0	-23.7
COc1ccc(C)cc1NC(=O)c1cc2cccnc2n(C)c1=O	nt	1.2	37.0*	nt
O=C(Nc1ccc2c(c1)OCCO2)NC1CCCCC1	-0.2	-5.4	2.3	31.0*
COCCn1c(C)c(C)c(S(=O)(=O)c2ccc(OC)cc2)c1NC(=O)c1ccccc1	10.6	5.5	-1.3	6.0
SMILES	USP30 block	OTUD3 block	USP17 block	USP28 block
COc1cccc(NC(=O)c2c(O)c3ccccc3n(CC(C)C)c2=O)c1	-3.2	-11.2	14.9	-7.3
Cc1ccc(C)c(Cn2nnc3c(=O)[nH]c(C4CCN(S(=O)(=O)c5ccc(S(=O)(=O)NC6CC6)cc5)CC4)nc32)c1	51.6*	20.1	30.3*	42.2*
O=C(CC1C(=O)N(C2CCCC2)c2nc3ccccc3n21)Nc1ccc(F)cc1 (stereo unspecified)	-3.0	-10.3	-8.2	-13.1
Cc1ccc(N(C(=O)CCCC(=O)Nc2ccccn2)C(C(=O)NC2CCCC2)c2ccc(F)cc2)cc1C (stereo unspecified)	37.9*	14.9	37.2*	23.9
O=C(Nc1ccc(-c2nc3ccccc3o2)cc1)c1ccc(S(=O)(=O)N2CCc3ccccc3C2)cc1	34.2*	9.5	34.6*	4.3
Clc1cccc(N2CCN(c3ncnc4nc[nH]c34)CC2)c1	5.1	7.2	56.4*	4.9
CCN(CC)C(=O)c1nc2c(s1)CCN(C(=O)c1cccc(OC)c1)CC2	-5.2	-3.3	-3.2	0.0
COc1ccc(CNC(=O)Cn2cnc3ccccc32)cc1OC	-4.8	-3.9	1.0	-5.7
COc1ccc(S(=O)(=O)N2CCCCCC2c2sccc2C)cc1 (stereo unspecified)	30.0*	20.7	19.1	-18.5
Fc1cccc(-n2cc(-c3noc(-c4ccncc4)n3)nn2)c1	18.0	4.1	11.4	4.3
O=C(COc1ccccc1F)Nc1ccc2c(c1)CN(C(=O)c1ccco1)CC2	26.9	2.4	26.3	40.6*
Cc1cccc(CNc2cc(-n3ccnc3)ncn2)c1	3.2	4.8	9.3	27.8
O=C(CN1CCC2(CC1)N=C(c1ccc(F)cc1)C(=O)N2)Nc1ccc(F)c(F)c1	43.6*	10.6	0.7	11.7
Cc1ccc(CNc2nc(Nc3ccc(C)cc3)c3cnn(C)c3n2)cc1	4.3	-2.4	7.6	0.1
O=C(COc1ccc(F)cc1)Nc1ccc2c(c1)CCC(=O)N2Cc1ccccc1	12.2	1.9	nt	9.8
COc1ccc(Nc2ncc(C(=O)Nc3ccc(Oc4ccccc4)cc3)c3ccccc23)cc1	67.9*	24.8	19.4	14.3
Cn1cccc1C1CCCCCN1C(=O)Cn1cccn1 (stereo unspecified)	-6.7	-4.8	-20.7	-14.4
Cc1ccc(-c2nc3ncccc3o2)cc1NC(=O)COc1ccc([N+](=O)[O-])cc1	-23.2	-10.6	40.5*	-33.0
C=C(C)Cn1c(N2CCC(Cc3ccccc3)CC2)nc2c1c(=O)[nH]c(=O)n2C	36.7*	12.2	29.7	8.8
CC1(C)CCCC2=C1CC(C)(C)C(N(C(=O)/C=C/C(=O)O)c1ccccc1)C2 (stereo unspecified)	75.4*	41.4*	76.6*	49.4*
COc1ccc(OC)c(N(CC(=O)NC2CCCCC2)C(=O)CCC(=O)Nc2ccccn2)c1	30.5*	-7.4	8.8	3.1
Cc1ccc(CNC(=O)Cn2c(=O)n(CCCC(=O)NCc3ccc(F)cc3)c(=O)c3ccccc32)cc1	17.9	24.3	33.4*	13.1
Cc1ccccc1Cn1ccc2ccn(Cc3cccnc3)c2c1=O	30.1*	20.1	13.7	60.3*
CCOC(=O)c1cccc(NC(=O)c2ccc(S(=O)(=O)N3CCN(C)CC3)cc2)c1	-2.2	-1.1	nt	30.7*
Clc1ccc2nc(NC3=NCN(CCc4ccccc4)CN3)nc(-c3ccccc3)c2c1	37.8*	3.8	-5.0	27.3
SMILES	USP30 block	OTUD3 block	USP17 block	USP28 block
Cc1ccc(C(=O)Nc2ncc3c(Cl)cccc3n2)cc1	33.4*	6.6	30.9*	23.7
COc1ccccc1C(=O)N[C@H]1[C@H](O)[C@H](O)C[C@@H]1c1ccccc1	20.9	0.2	18.7	6.1
CC(C)Oc1ccc(S(=O)(=O)N2CCOCC2)cc1NCC(=O)Nc1ccc(C(C)(C)C)cc1	33.2*	18.5	14.3	10.8
O=C(COc1ccc2c3c(c(=O)oc2c1)CCC3)Nc1cccnc1	0.4	9.1	-1.6	7.1
Cc1c(C(=O)NCC2(N3CCCCC3)CCCCC2)oc2c1ccc1ccccc12	-127.7	-34.6	-23.9	-43.4
Cc1nc(C2CCNCC2)cc(N2C(=O)OCC2Cc2ccccc2)n1 (stereo unspecified)	6.3	2.9	-14.7	0.1
Cc1ccc(C(=O)Nc2cnn(-c3ncncc3N3CCCCC3)c2)cc1	-22.6	-16.9	-23.2	0.0
C[C@H](NCC1C(=O)O[C@@H]2C[C@@]3(C)CCC[C@H](C)C3=C[C@H]12)c1ccccc1 (stereo partly specified)	16.4	-1.4	-0.3	11.9
COCC(=O)N1CC[C@](O)(c2ccccc2)[C@H](N2CCCC2)C1	i	-147.4	-123.0	-211.1
COc1ccccc1N/C=C/c1onc(-c2c(F)cccc2Cl)c1C#N	i	-107.0	nt	-192.1
